Assay outcomes (PubChem BioAssay)
Rows were chosen to be rich in hits. Some 2.8% of all compounds tested hit in one or more screens of this group.
Pol kappa inh-1 – DNA polymerase kappa (human) inhibition | Q9UBT6 | purified Pol kappa, fluorescent DNA synthesis assay, 10 min | Potency, µM (series often up to 107 µM), without a hit: top-dose activity, negative = inhibition, hits mostly inhibitors | 400,000 compounds, 0.53% hits | AID 588579; also: potency is read from the fitted curve at half-maximal effect; % is scaled to controls: 0 for no effect and ±100 for the full control effect
Target sequence (Q9UBT6 whole entry, looked up): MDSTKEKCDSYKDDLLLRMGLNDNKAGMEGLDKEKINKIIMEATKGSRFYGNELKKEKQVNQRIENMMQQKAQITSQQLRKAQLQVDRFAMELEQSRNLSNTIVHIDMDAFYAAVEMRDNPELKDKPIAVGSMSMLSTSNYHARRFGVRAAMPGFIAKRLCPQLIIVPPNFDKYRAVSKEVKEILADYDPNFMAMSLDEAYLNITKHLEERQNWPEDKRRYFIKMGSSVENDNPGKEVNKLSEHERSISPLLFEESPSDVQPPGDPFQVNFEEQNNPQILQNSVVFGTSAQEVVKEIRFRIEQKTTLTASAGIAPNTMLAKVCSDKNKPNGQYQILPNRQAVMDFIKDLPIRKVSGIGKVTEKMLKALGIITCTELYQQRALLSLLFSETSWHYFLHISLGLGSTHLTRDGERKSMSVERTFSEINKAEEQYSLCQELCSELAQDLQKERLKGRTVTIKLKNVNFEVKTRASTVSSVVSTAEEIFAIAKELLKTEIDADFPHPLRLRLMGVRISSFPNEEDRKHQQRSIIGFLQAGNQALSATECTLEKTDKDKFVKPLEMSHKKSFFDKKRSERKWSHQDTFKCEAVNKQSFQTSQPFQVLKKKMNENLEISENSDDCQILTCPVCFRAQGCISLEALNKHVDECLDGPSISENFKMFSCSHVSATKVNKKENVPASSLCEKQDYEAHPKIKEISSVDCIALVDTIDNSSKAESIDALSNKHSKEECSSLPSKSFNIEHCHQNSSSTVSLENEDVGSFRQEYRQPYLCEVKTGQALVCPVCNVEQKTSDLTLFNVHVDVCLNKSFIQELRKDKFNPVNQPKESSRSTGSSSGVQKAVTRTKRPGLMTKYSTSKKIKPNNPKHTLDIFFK
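Enzyme at 10 nM met test compounds for 15 min at room temperature. Substrate addition (50 nM final) began the reaction, which was monitored by fluorescence at 0 and 10 min.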
WRN helicase inh – WRN helicase (human) inhibition | Q14191 | WRN helicase unwinding, fluorescent forked duplex, kinetic | 360,000 compounds, 0.46% hits | Potency, µM (titrated, usually from 114 µM), inactives show at the highest dose activity change, negative = inhibition, hits mostly inhibitors; also: potency is read from the fitted curve at half-maximal effect; % is scaled to controls: 0 for no effect and ±100 for the full control effect; nearly all actives have a fitted effect of over 55% in size
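WRN at 20 nM final preincubated with compound 15 min at room temperature; reaction started with 100 nM fluorophore/quencher forked duplex oligonucleotide and 2 mM ATP final. Unwinding followed kinetically by red fluorescence (ex 525, em 598 nm).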
POLI inh – blocks human DNA polymerase iota activity | Potency, µM (titrated, usually from 115 µM), for inactives: at the highest dose activity, negative = inhibition, most hits filed as inhibitors | 390,000 compounds, 1% hits | AID 588590 | Pol iota fluorescent replication assay, 10 min | Q9UNA4; also: potency is read from the fitted curve at half-maximal effect
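Fluorescent replication assay read twice, at 0 min and 10 min after adding 50 nM (final) substrate. Enzyme (10 nM) and compounds were first incubated 15 min at room temperature; enzyme-free buffer wells were negative controls.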
PI5P4Ka inh – blocks human PI5P4K alpha kinase activity; PI5P4Kalpha enzyme, ADP-Glo luminescence, 60 min; hits give low values; max response, %; 330,000 compounds, 1.2% hits; P48426; AID 652105; active = max response of -50% or lower; inconclusive = between -30% and -50%; inactive = -30% or higher; also: value at the top dose of about 77 µM; % is scaled to controls: 0 for no effect and ±100 for the full control effect
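Single end-point luminescence (ADP-Glo) quantified ADP from PI5P4Kalpha turnover; ATP 5 microM final, 1 h at RT, 0.1% CHAPS and 0.28 mM EGTA in HEPES pH 7.4.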
Pol eta inh-1 – inhibitors of human DNA polymerase eta | Q9Y253 | recombinant Pol eta, fluorescent DNA replication assay | Potency, µM (highest dose often 114 µM), for inactives: at the top dose activity change, negative = inhibition, most hits filed as inhibitors | 390,000 compounds, 1.2% hits; also: potency is read from the fitted curve at half-maximal effect; % is scaled to controls: 0 for no effect and ±100 for the full control effect
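Pol eta (10 nM) was preincubated with compounds for 15 min at room temperature, after which fluorescent replication substrate (50 nM final) was added to start the reaction. Fluorescence was read kinetically at 0 and 10 min.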
POLB inh – blocks human DNA polymerase beta activity; Pol beta primer extension/strand displacement, fluorescence kinetic; Potency, µM (titrated, usually from 114 µM), without a hit: at the top dose activity change, negative = inhibition, actives largely listed as inhibitors; 340,000 compounds, 1.3% hits; also: potency is read from the fitted curve at half-maximal effect; % is scaled to controls: 0 for no effect and ±100 for the full control effect
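Values derive from four-parameter Hill fits of normalized kinetic data: reads at 0 and 10 min following addition of 50 nM substrate to 10 nM Pol beta preincubated 15 min with compound.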
TbPGK inh – TbPGK inhibition, hit validation | Potency, µM (series often up to 57.5 µM), without a hit: top-dose activity change, negative = inhibition, hits mostly inhibitors | shares compounds with Pol kappa inh-1 | 500 compounds, 79% hits | TbPGK coupled GAPDH assay, Kinase-Glo luminescence; also: potency is read from the fitted curve at half-maximal effect; % is scaled to controls: 0 for no effect and ±100 for the full control effect; nearly all actives have a fitted effect of over 65% in size
POLI cherry-pick – Inhibitors of human DNA polymerase iota, confirmation; shares compounds with Pol kappa inh-1; Pol iota primer extension, TAMRA/BHQ fluorescence; Potency, µM, most hits filed as inhibitors; 1,500 compounds, 77% hits; AID 720496; also: potency is read from the fitted curve at half-maximal effect
Pol kappa inh-2 – confirmation of human DNA polymerase kappa inhibitors. shares compounds with Pol eta inh-1. purified Pol-kappa, fluorescent strand-displacement substrate. Potency, µM, hits mostly inhibitors. 920 compounds, 76% hits. AID 720501; also: potency is read from the fitted curve at half-maximal effect
Pol eta inh-2 – confirmation of human DNA polymerase eta inhibitors; 2,600 compounds, 64% hits; Potency, µM, hits mostly inhibitors; AID 720502; Pol eta primer extension, TAMRA/BHQ fluorescence, 10 min; shares compounds with Pol eta inh-1; also: potency is read from the fitted curve at half-maximal effect
* hit, by the source's call; ? = inconclusive; nt = no result shown; [ ] = dose if it differs, or a comment. Unless noted, calls follow the shape of the dose curve; as a rule, active = well fitted curve in the direction sought with a large enough effect; inconclusive = small, poorly fitted or top-dose-only effect, or another doubt; inactive = no such curve, though single readings can be large; an effect the other way counts as inactive or inconclusive.

SMILES | Pol kappa inh-1 | WRN helicase inh | POLI inh | PI5P4Ka inh | Pol eta inh-1 | POLB inh | POLI cherry-pick | Pol eta inh-2 | others
O=c1cc(O)c2sc3nc(-c4cccnc4)cc(C(F)(F)F)c3c2[nH]1 | ? | ? | 18µM* | ? | ? | 13µM* | 67* | ?
O=C(N/N=C/c1c[nH]c2ccccc12)c1cccc(O)c1 | -5%[60.1 µM] | -3% | 12% | -4 | -19% | -9% | nt | nt
COc1ccccc1C(CCN(Cc1cccs1)C(C)=O)c1ccco1 (stereo not given) | -36% | ? | 22µM* | -22 | 25µM* | 28µM* | ? | 76*
O=C(Cn1c(=O)nc(-c2ccccc2)c2ccccc21)Nc1ccc(Cl)c(C(F)(F)F)c1 | 0%[60.1 µM] | nt | -16% | nt | -20% | 3% | nt | nt
COc1cc(/C=C(\C#N)C(=O)c2ccc(O)c(O)c2)cc(I)c1O | 0.42µM* | 1.2µM* | 0.89µM* | -85* | 0.89µM* | 0.6µM* | 6.7* | 5.4* | TbPGK inh=3.7µM*;Pol kappa inh-2=2.4*
COc1cccc(CNC(=O)CCNS(=O)(=O)c2ccc3c(c2)CCCC(=O)N3)c1 | -9% | nt | -15% | nt | -4% | -18% | nt | nt
C/C=C/C=C/C(=O)[C@@H]1[C@@H]([C@]2(C)OC(=O)C(C)=C2O)[C@H]2/C(=C(O)/C=C/C=C/C)C(=O)[C@]1(C)C(=O)C2(C)O (stereo not given in full) | 8.9µM* | ? | 2.8µM* | ? | 2.5µM* | -20% | 12* | 4.3*
O=C1C2CC=CCC2C(=O)N1Cc1ccccc1 (stereo not given) | -7% | -10%[57.1 µM] | -1% | nt | -4% | 1% | nt | nt
COc1cc(/C=N/NC(=O)c2ccccc2O)ccc1OCC(=O)Nc1ccccc1 | 50µM* | ? | 28µM* | -3 | 50µM* | 6.3µM* | 42* | ? | Pol kappa inh-2=17*
O=C1c2ccccc2C(=O)N1CCc1ccccc1 | 1% | -16% | 133% | -12 | -9% | nt | nt | nt
Cc1ccc(N2CCN(C(=O)c3c(C)oc4ncnc(N5CCCCC5)c34)CC2)c(C)c1 | 0% | nt | -30% | nt | -13% | -1% | nt | nt
C/C(=N\NC(=O)c1ccc(C)cc1C)c1ccc2c(c1)OCO2 | -11% | -7% | 6% | 3 | -12% | 14% | nt | nt
Cc1cccc(-n2c3c(cc(-c4nc(-c5ccc(Cl)cc5)cs4)c2=O)C(=O)CC(C)(C)C3)c1 | -22% | nt | -5% | nt | -2% | -33% | nt | nt
O=C1CC(C(=O)Nc2ccc(C(=O)O)cc2)C(c2ccccc2)O1 (stereo not given) | -7% | -7% | 0% | -7 | -6% | 21% | nt | nt
Cc1cc(C)n2nc(C(=O)OCC(=O)c3cc(C)n(C)c3C)nc2n1 | ? | ? | ? | ? | 14µM* | 32µM* | ? | 85*
C=C(C)C(=O)Nc1cccc(C2=NOC3(C2)C[C@@H](C(N)=O)N(C(=O)C(=C)C)C3)c1 (stereo not given in full) | ? | -8%[11.6 µM] | 50µM* | -20 | 10µM* | 3.5µM* | nt | 17* | TbPGK inh=5.8µM*
COc1ccc(Oc2c(OC)cc(NCc3ccc(CN)cc3)c3ncccc23)cc1 | nt | -30%[11.6 µM] | nt | -10 | 3.2µM* | nt | 7.5* | 15* | Pol kappa inh-2=3*
CCN1C(=O)c2ccccc2Sc2ccc(NC(=O)c3ccc(C)c(F)c3)cc21 | -5%[60.1 µM] | nt | 3% | nt | -6% | 16% | nt | nt
Cc1ccc(S(=O)(=O)C(CNC(=O)C(=O)NCc2ccccc2C)c2cccs2)cc1 (stereo not given) | -19%[60.1 µM] | nt | -13% | nt | -12% | 17% | nt | nt
Cc1cccc(-c2nc3c4c(-c5ccccc5)c(-c5ccccc5)oc4ncn3n2)c1 | 12% | nt | 7% | nt | 0% | 3% | nt | nt
O=C(NCc1ccco1)c1c[nH]c2ccc(S(=O)(=O)Nc3ccc(F)cc3F)cc2c1=O | -26% | nt | ? | nt | 50µM* | ? | nt | nt | Pol kappa inh-2=?
O=c1[nH]c(SCc2ccc(F)cc2)nc2c1CCCC2 | 7% | nt | -3% | nt | nt | 9% | nt | nt
COc1ccc(OC)c2sc(N3CCN(C(=O)C(C)(C)C)CC3)nc12 | -5%[60.1 µM] | nt | 30% | nt | -3% | -13% | nt | nt
CC(=O)Nc1ccc(C=NNc2ccc(S(=O)(=O)Nc3ccccc3C(=O)O)cc2[N+](=O)[O-])cc1 | -30% | ? | ? | -92* | 22µM* | nt | ? | 76* | Pol kappa inh-2=21*
CCC1CCCCN1C(=O)CSc1nnc(-c2ccc(OC)c(OC)c2)o1 (stereo not given) | 13% | nt | 24% | nt | -8% | 17% | nt | nt
SMILES | Pol kappa inh-1 | WRN helicase inh | POLI inh | PI5P4Ka inh | Pol eta inh-1 | POLB inh | POLI cherry-pick | Pol eta inh-2 | others
CC1OC(OCC2OC(Oc3c(-c4ccc(O)cc4)oc4cc(O)cc(O)c4c3=O)C(O)C(O)C2O)C(O)C(O)C1O (stereo not given) | 28µM* | ? | ? | -67* | 10µM* | ? | 42* | 60* | TbPGK inh=5.2µM*
O=C(COC(=O)c1ccc(F)cc1Cl)NCc1ccco1 | ? | -12%[11.6 µM] | 22µM* | -26 | 40µM* | nt | 60* | ?
COc1ccc(S(=O)(=O)/N=C2/NC(=O)/C(=C\c3cc(OC)c(OC)cc3[N+](=O)[O-])S2)cc1 | -6% | -30% | -11% | nt | -20% | 4% | nt | nt
CCS(=O)(=O)C1=NN2C(=N)/C(=C\c3ccc(SCc4ccco4)o3)C(=O)N=C2S1 | 28µM* | 56µM* | ? | -91* | 4.5µM* | 11µM* | 38* | 17*
O=C(COC(=O)/C=C/c1cccc(F)c1)Nc1ncccn1 | ? | -30% | 50µM* | -22 | 28µM* | -27% | 42* | 48*
COc1cc(NC(=O)c2cc3ccccc3cc2O)c(OC)cc1Cl | 7% | -5% | -6% | -5 | -1% | -19% | nt | nt
CCN(CC)C(=O)c1sc2c(c1C)c(=O)n(Cc1ccccc1)c(=O)n2Cc1ccccc1C | 2%[60.1 µM] | nt | 2% | nt | -14% | 0% | nt | nt
COc1ccc(S(=O)(=O)N2CCN(C(=O)/C=C/c3ccco3)CC2)cc1 | ? | -5%[11.6 µM] | 22µM* | ? | 50µM* | nt | 67* | 76* | Pol kappa inh-2=67*
Cc1cc(=O)n(CC(=O)NC(C)c2ccccc2)c2c1c(C)nn2C (stereo not given) | ? | nt | -23% | nt | 40µM* | 32µM* | 67* | 85*
